Assay results reported in PubChem BioAssay (NCI).
Compounds without any hit were thinned out: in the full panel of roughly 79,000, 15% have a hit. Active and inactive are the calls of the source. Cut-off read from the data, not from the text of the source: active = growth inhibition above about 70%; inactive = the rest.

Experiments:
[1] = NCI Yeast Anticancer Drug Screen. Data for the rad52 strain (AID 147);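 note: 0% = growth of vehicle-treated control cultures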; settings: S. cerevisiae rad52 mutant growth inhibition, stronger effect = higher value
How it was run: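 Vehicle-treated cultures served as the reference for growth inhibition of compound-exposed yeast bearing a DNA repair mutation.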

[2] = NCI Yeast Anticancer Drug Screen. Data for the wt1 strain (AID 149);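 note: 0% = growth of vehicle-treated wt1 cultures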; settings: S. cerevisiae wt1 strain (SPY 50644) growth inhibition, stronger effect = higher value
How it was run: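 Compounds are added to wt1 yeast cultures. Growth is then measured. Inhibition is expressed relative to vehicle-treated controls.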

[3] = NCI Yeast Anticancer Drug Screen. Data for the rad50EPP+ strain (AID 151);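 note: 0% = growth of vehicle-treated control cultures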; settings: S. cerevisiae rad50 mutant strain, stronger effect = higher value
How it was run: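 In this screen, rad50EPP+ yeast were exposed to compounds. Growth inhibition was scored against vehicle-treated controls.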

[4] = NCI Yeast Anticancer Drug Screen. Data for the mgt1 strain (AID 153); settings: S. cerevisiae mgt1 mutant growth inhibition, stronger effect = higher value
How it was run: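 mgt1 strain exposed; growth vs vehicle control recorded as inhibition.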

[5] = NCI Yeast Anticancer Drug Screen. Data for the rad50 strain (AID 155);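 note: 0% = growth of vehicle-only cultures of the same strain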; settings: S. cerevisiae rad50 strain growth inhibition, stronger effect = higher value
How it was run: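 Inhibition values express reduced yeast growth in compound-treated cultures relative to vehicle-treated controls.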

[6] = NCI Yeast Anticancer Drug Screen. Data for the mec2-1 strain (AID 157); settings: S. cerevisiae mec2-1 strain, stronger effect = higher value
How it was run: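 Vehicle-treated cultures served as reference for growth inhibition of compound-exposed mec2-1 yeast.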

[7] = NCI Yeast Anticancer Drug Screen. Data for the rad14 strain (AID 159);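 note: 0% = growth of vehicle-treated control cultures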; settings: S. cerevisiae rad14 strain growth inhibition, stronger effect = higher value
How it was run: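 A mutant yeast strain defective in DNA damage repair is treated with compound; inhibition of its growth is scored against untreated, vehicle-exposed cultures.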

[8] = NCI Yeast Anticancer Drug Screen. Data for the sgs1 mgt1 strain (AID 161);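 note: 0% = growth of cultures given vehicle only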; settings: S. cerevisiae sgs1 mgt1 strain, stronger effect = higher value
How it was run: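 Test agents were incubated with a DNA-repair-mutant yeast strain. Growth was then read and compared against vehicle-treated controls.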

[9] = NCI Yeast Anticancer Drug Screen. Data for the CLN2oe strain (AID 163);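 note: 0% = growth of vehicle-only control cultures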; settings: S. cerevisiae CLN2oe strain, stronger effect = higher value
How it was run: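 Inhibition relative to vehicle-treated yeast is reported. Cells: strain with genetic alteration in cell-cycle control, grown with compound.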

[10] = NCI Yeast Anticancer Drug Screen. Data for the cln2 rad14 strain (AID 165);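 note: 0% = growth equal to vehicle treated cultures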; settings: S. cerevisiae cln2 rad14 strain, stronger effect = higher value
How it was run: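 Each compound was tested on cln2 rad14 yeast. Inhibition of growth was calculated against vehicle-exposed controls.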

[11] = NCI Yeast Anticancer Drug Screen. Data for the bub3 strain (AID 167); settings: S. cerevisiae bub3 mutant strain, stronger effect = higher value
How it was run: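 Steps: expose the mutant yeast strain to compound; grow alongside vehicle-treated cultures; measure growth; express inhibition against the vehicle cultures.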

[12] = NCI Yeast Anticancer Drug Screen. Data for the wt2 strain (AID 169);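 note: 0% = growth of vehicle-treated yeast cultures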; settings: S. cerevisiae wt2 strain growth inhibition, stronger effect = higher value
How it was run: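 Inhibition of yeast growth was determined after compound treatment, normalised to controls receiving only vehicle.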

[13] = NCI Yeast Anticancer Drug Screen. Data for the mlh1 strain (AID 171);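 note: 0% = growth of vehicle-treated control cultures of the same strain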; settings: S. cerevisiae mlh1 strain growth inhibition, stronger effect = higher value
How it was run: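 Vehicle-normalised growth inhibition of a repair- or checkpoint-altered yeast strain following compound treatment.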

[14] = NCI Yeast Anticancer Drug Screen. Data for the sgs1 strain (AID 173);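 note: 0% = growth of vehicle-only control cultures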; settings: S. cerevisiae sgs1 mutant, stronger effect = higher value
How it was run: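 Screen format: yeast with repair or checkpoint alterations, compound exposure, growth read relative to vehicle.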

[15] = NCI Yeast Anticancer Drug Screen. Data for the mlh1 rad18 strain (AID 175); settings: S. cerevisiae mlh1 rad18 strain growth inhibition, stronger effect = higher value
How it was run: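 Vehicle-treated cultures served as the reference for growth inhibition in a yeast strain carrying DNA damage repair alterations exposed to each compound.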

[16] = NCI Yeast Anticancer Drug Screen. Data for the rad18 strain (AID 177); settings: S. cerevisiae rad18 mutant growth inhibition, stronger effect = higher value
How it was run: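 Test articles were incubated with altered yeast defective in DNA damage repair. Results are given as inhibition of growth versus vehicle.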

[17] = at 5.0 µM (retest, dose inferred, filed as 0.5)
[18] = at 50.0 µM (retest, dose inferred, filed as 5.0)

Measured: growth inhibition

O=C1Nc2ccc(Br)cc2C1=Nc1ccc(Cl)cc1
active: [2]; at 100.0 µM 71% | [5]; [17] 70% | [5]; [18] 100% | [6]; [17] 77% | [6]; [18] 100% | [8]; [18] 71% | [11]; [18] 86% | [11]; at 50.0 µM 83.4% | [11]; at 100.0 µM 81% | [15]; [18] 100%
inactive: [1]; at 1.2 µM -20% | [1]; at 3.7 µM -12% | [1]; at 11.0 µM 9% | [1]; at 33.0 µM 42% | [1]; at 100.0 µM 64% | [2]; at 1.2 µM -8% | [2]; at 3.7 µM -15% | [2]; at 11.0 µM 14% | [2]; at 33.0 µM 42% | [3]; at 1.2 µM -45% | [3]; at 3.7 µM -10% | [3]; at 11.0 µM -8% | [3]; at 33.0 µM 8% | [3]; at 100.0 µM 41% | [4]; at 1.2 µM -52% | [4]; at 3.7 µM -55% | [4]; at 11.0 µM -21% | [4]; at 33.0 µM 20% | [4]; at 100.0 µM 50% | [5]; at 1.2 µM -29% | [5]; at 3.7 µM -20% | [5]; at 11.0 µM 12% | [5]; at 33.0 µM 42% | [5]; at 50.0 µM 57.4% | [5]; at 100.0 µM 64% | [6]; at 1.2 µM -68% | [6]; at 3.7 µM -75% | [6]; at 11.0 µM -64% | [6]; at 33.0 µM -1% | [6]; at 50.0 µM 54.5% | [6]; at 100.0 µM 57% | [7]; at 1.2 µM -52% | [7]; at 3.7 µM -62% | [7]; at 11.0 µM -46% | [7]; at 33.0 µM -8% | [7]; at 100.0 µM 34% | [8]; [17] 8% | [8]; at 50.0 µM 53.4% | [9]; at 1.2 µM 2% | [9]; at 3.7 µM 1% | [9]; at 11.0 µM 20% | [9]; at 33.0 µM 24% | [9]; at 100.0 µM 52% | [10]; [17] 36% | [10]; [18] 54% | [10]; at 50.0 µM 34% | [11]; at 1.2 µM -38% | [11]; at 3.7 µM -26% | [11]; [17] 28% | [11]; at 11.0 µM -11% | [11]; at 33.0 µM 29% | [12]; at 1.2 µM -20% | [12]; at 3.7 µM -12% | [12]; at 11.0 µM -10% | [12]; at 33.0 µM 14% | [12]; at 100.0 µM 47% | [13]; at 1.2 µM -16% | [13]; at 3.7 µM -24% | [13]; at 11.0 µM -3% | [13]; at 33.0 µM 8% | [13]; at 100.0 µM 46% | [14]; at 1.2 µM -25% | [14]; at 3.7 µM -27% | [14]; at 11.0 µM 3% | [14]; at 33.0 µM 33% | [14]; at 100.0 µM 54% | [15]; [17] 67% | [15]; at 50.0 µM 58.5% | [16]; at 1.2 µM -24% | [16]; at 3.7 µM -13% | [16]; at 11.0 µM 2% | [16]; at 33.0 µM 32% | [16]; at 100.0 µM 60%
